Screen size: about 57,000 sequences; about 4,100 (7.2%) were called active. No stated cut-off is given here; in the data, active = GI50 up to about 1.1 µM and inactive = higher. A selection follows. Measured potencies and affinities stand elsewhere.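 Where inhibition never reached the appropriate level, the endpoint shown equals the highest concentration tested. Otherwise, values were interpolated linearly from a five-concentration, 48-hour dose response in 96-well plates. The concentration for 50% growth inhibition is given as GI50.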
The substances below were run on SK-MEL-5 (assay: NCI tumour cell line growth inhibition, 48 h).
Work on “cis-Bis[[(trimethylsilyl)methyl]amino]tetrachloroplatinum(IV), CHEMBL2146191” yielded a GI50 of 3.48 µM.
Substance “[Bis(aminomethyl)tetramethylenesilane]tetrachloropaltinum(IV), CHEMBL2146189” has a GI50 of 5.77 µM.
CISPLATIN, CHEMBL11359 was tested, and the GI50 was 2.69 µM.
In the case of “[Bis(aminomethyl)tetramethylenesilane]dichloropaltinum(II), CHEMBL2146205”, the GI50 was 14.8 µM.
For “[Bis(aminomethyl)pentamethylenesilane]dichloropaltinum(II), CHEMBL2146202”, the GI50 was 3.3 µM.
In the case of “[Bis(aminomethyl)diethylsilane]tetrachloroplatinum(IV), CHEMBL2146203”, the GI50 was 73.8 µM.
“[Bis(aminomethyl)ethylmethylsilane]tetrachloroplatinum(IV), CHEMBL2146192” showed a GI50 of 1.15 µM.
With “[Bis(aminomethyl)pentamethylenesilane]tetrachloropaltinum(IV), CHEMBL2146204” the GI50 was 3.21 µM.
“mu-(1,7-nanodiamine-N,N')bis-(cis-aminedichloroplatimum (II)), CHEMBL2146215” showed a GI50 of 5.82 µM.
For “[Bis(aminomethyl)dimethylsilane]dichloroplatinum (II), CHEMBL2146201”, the GI50 was 11.2 µM.
“[Bis(aminomethyl)dimethylsilane]tetrachloroplatinum(IV), CHEMBL2146190” was tested, and the GI50 was 3.85 µM.
